Measurements from PubChem BioAssay (NCI).
About 79,000 compounds went through this panel and 15% of them were active in at least one assay; those are over-represented in the sample as a whole. Rule as the data show it: active = growth inhibition above about 70%; inactive = the rest.

Assays:
[1] = NCI Yeast Anticancer Drug Screen. Data for the rad50 strain (AID 155);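 also: 0% = growth of vehicle-only cultures of the same strain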; details: S. cerevisiae rad50 strain growth inhibition; at 50.0 µM; hits give high values
Outline: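 Compounds were tested on a yeast strain with an engineered DNA damage repair alteration; the reported value is growth inhibition normalised to vehicle treatment.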

[2] = NCI Yeast Anticancer Drug Screen. Data for the mec2-1 strain (AID 157); details: S. cerevisiae mec2-1 strain, at 50.0 µM, hits give high values
Outline: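 Vehicle-treated cultures served as reference for growth inhibition of compound-exposed mec2-1 yeast.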

[3] = NCI Yeast Anticancer Drug Screen. Data for the sgs1 mgt1 strain (AID 161);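 also: 0% = growth of cultures given vehicle only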; details: S. cerevisiae sgs1 mgt1 strain, at 50.0 µM, hits give high values
Outline: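 Genetically altered yeast, compound exposure, growth inhibition relative to vehicle.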

[4] = NCI Yeast Anticancer Drug Screen. Data for the cln2 rad14 strain (AID 165);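 also: 0% = growth equal to vehicle treated cultures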; details: S. cerevisiae cln2 rad14 strain, at 50.0 µM, hits give high values
Outline: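 Each compound was tested on cln2 rad14 yeast. Inhibition of growth was calculated against vehicle-exposed controls.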

[5] = NCI Yeast Anticancer Drug Screen. Data for the bub3 strain (AID 167); details: S. cerevisiae bub3 mutant strain, at 50.0 µM, hits give high values
Outline: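 Growth of a checkpoint-deficient yeast mutant is measured after compound exposure. Values represent inhibition relative to vehicle.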

[6] = NCI Yeast Anticancer Drug Screen. Data for the mlh1 rad18 strain (AID 175); details: S. cerevisiae mlh1 rad18 strain growth inhibition; at 50.0 µM; hits give high values
Outline: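 Vehicle-treated cultures served as the reference for growth inhibition in a yeast strain carrying DNA damage repair alterations exposed to each compound.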

Measured: growth inhibition

CC1=C(C(=O)Nc2ccccc2C)C(c2ccc(N(C)C)cc2)C(C(=O)Nc2ccccc2C)=C(C)N1
inactive: [1] -27% | [2] -20% | [3] -17.4% | [4] -11.2% | [5] -8.95% | [6] -13.8%

ON=C(C(Cl)(Cl)Cl)C(Cl)(Cl)Cl
inactive: [1] -17.2% | [2] -26% | [3] -8.35% | [4] 4.9% | [5] -11.9% | [6] -29.8%

Cn1nc(-c2ccccc2)c(-c2ccccc2)c(C#N)c1=O
inactive: [1] 0.05% | [2] -3.55% | [3] 0.4% | [4] -22.6% | [5] -1.8% | [6] 0.8%

CCOC(OCC)C1CC=CCC1 (stereo not given)
inactive: [1] 0.1% | [2] -1.65% | [3] -6.7% | [4] -13.1% | [5] -6.4% | [6] -0.95%

Cc1nc(Br)c([N+](=O)[O-])[nH]1
inactive: [1] 6.9% | [2] -6.4% | [3] -2.4% | [4] -47.9% | [5] -9.75% | [6] 4.8%

Cn1c2ccccc2c(=O)c2c(O)cc3c(c21)C=CC1(CCCCC1)O3
inactive: [1] -4.75% | [2] 11.4% | [3] -2.25% | [4] 19.1% | [5] -5.65% | [6] 25.1%

CC(C)C1OCCOCCO1
inactive: [1] 9.45% | [2] -12.1% | [3] -18.5% | [4] -21.5% | [5] -9.4% | [6] 9.45%

CC12CCC(NC(=O)C3CCCN3C(=O)OCc3ccccc3)CC1CCC1C2CCC2(C)C(NC(=O)C3CCCN3C(=O)OCc3ccccc3)CCC12 (stereo not given)
inactive: [1] -4.3% | [2] 4.15% | [3] -19.4% | [4] -46% | [5] -5.35% | [6] -3.2%

COC(=O)C(O)c1ccc(C(C)C)cc1 (stereo not given)
inactive: [1] -34.5% | [2] -18.6% | [3] -13.9% | [4] -33.2% | [5] -26.4% | [6] -9.2%

CCOC(=O)C(Cc1c[nH]c2ccccc12)NCCN (stereo not given)
inactive: [1] -4.85% | [2] 4.8% | [3] -1.45% | [4] -9.95% | [5] -7.25% | [6] -3.8%

CCN(CC)C(=O)COc1ccc(Cl)cc1C(C)C
inactive: [1] -17.9% | [2] -16.8% | [3] 1.35% | [4] -2.45% | [5] 14.9% | [6] -31.4%

O=C(O)CCC(NC(=O)c1ccc(Nc2nc3ccccc3nc2C(=O)O)cc1)C(=O)O (stereo not given)
inactive: [1] -2% | [2] -11.2% | [3] -6.15% | [4] 3% | [5] 0% | [6] 0.65%

Cc1ccc(CSCc2c(CSCc3ccc(C)cc3)c(CSCc3ccc(C)cc3)c(CSCc3ccc(C)cc3)c(CSCc3ccc(C)cc3)c2CSCc2ccc(C)cc2)cc1
inactive: [1] -6% | [2] 0.9% | [3] 5.8% | [4] 29.8% | [5] 1.75% | [6] 6.85%

O=[N+]([O-])c1ccc(Oc2ccccc2-c2ccccc2)c([N+](=O)[O-])c1
inactive: [1] -2% | [2] -3.7% | [3] 11.6% | [4] -73.7% | [5] 8.2% | [6] 14.4%

CCCCCCCCCCCCOc1ccc(Br)cc1
inactive: [1] 11.4% | [2] 9.25% | [3] 19% | [4] -23.4% | [5] -13.4% | [6] 8.7%

O=C(O)CC1CC(=O)c2cccn21 (stereo not given)
inactive: [1] -4.35% | [2] 4.85% | [3] -8.15% | [4] 3.6% | [5] 0.8% | [6] -34%

Cn1c2nc(-[n+]3ccc(N4CCOCC4)cc3)nc-2c([O-])n(C)c1=O
inactive: [1] -20.8% | [2] 1.1% | [3] -17.9% | [4] -44.9% | [5] -10.8% | [6] -11.7%

O=c1c(O)c(-c2ccccc2)oc2cc(O)cc(O)c12
inactive: [1] 24.5% | [2] 4.4% | [3] 40.9% | [4] 25.8% | [5] 27.4% | [6] 28.7%

O=C1N=C(c2c[nH]c3ccccc23)C(=O)N1
inactive: [1] -1.8% | [2] 6.9% | [3] 15.9% | [4] 12.6% | [5] -1.45% | [6] 8.8%

c1ccc2c(c1)nn1c3ccc4nonc4c3[n-][n+]21
inactive: [1] 1.2% | [2] -0.5% | [3] 25.9% | [4] 13.2% | [5] 31.4% | [6] -11.4%
